The chains are these.
T1: UNK ZnF1-3 (human, UniProt Q9C0B0 31-174)
T1 sequence: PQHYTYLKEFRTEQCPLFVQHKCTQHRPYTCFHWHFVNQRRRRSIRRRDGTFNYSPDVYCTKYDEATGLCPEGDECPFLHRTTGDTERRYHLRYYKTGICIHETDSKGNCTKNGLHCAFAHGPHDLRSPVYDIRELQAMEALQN

B1: 74491169_74493004_2024_3pUTR_ENSMUSG00000020745_ENSMUST00000021091|mouse|control|control (ssRNA)
RNA: GGGAGUUCUACAGUCCGACGAUCAUCAACGGCACUCCCACACCUUUACUGUUUGAUCUACACUGCCAGUAACCACAUAGGGUGCCGUCUUAUGGAAAUCCAAGGAGGUAACAAAGUGUUCAUGCGCAUUGAGGGUCUUCAUGCCAACAGAGGAUUGAGCAUCA
B2: chr10:36858571:36858572:-_ENSMUSG00000069662_ENSMUST00000092584|mus_hu|FALSE|FALSE (ssRNA)
RNA: GGGAGUUCUACAGUCCGACGAUCAUAAAAAAAUUUUAGUCGAAGAGAUCAAAAAGCAGCAGCACAGGAGGGAGGGAAAAAGGGUGGAAAAGUCGAGCACAAAAAAAGGAGCCCAAGUGUAGUUCGAAAAAAAAAGAAGUAAUACAACAGAGGAUUGAGCAUCA
B3: chr10:36858571:36858572:-_ENSMUSG00000069662_ENSMUST00000092584|mus_mus|FALSE|FALSE (ssRNA)
RNA: GGGAGUUCUACAGUCCGACGAUCAUAAAAAAUUUUUAGUCGAAGAGAUCAAAAAAGCAGCAGCGCAGGAAGGAGGGAAAAAGGUGGAAAAGUCGAGCACAAAAAAGGAGCCCAAGUGUAGUUUUUUUAAAAAAAGAAGUAAUACAACAGAGGAUUGAGCAUCA
B4: 72182037_72182157_980_3pUTR_ENSG00000148730_ENST00000373218|human|control|control (ssRNA)
RNA: GGGAGUUCUACAGUCCGACGAUCCCAGAGGAAAGAAAGGAAGUGGACCUCAAAACAGUGUCACAGGGUAACGCUACCAGAGUUGCACAAGCUGUGCUCUGUCCCGAGGGACGAAUACCUCAAGGUAAAAGGGAAAGCAGCUCUCAACAGAGGAUUGAGCAUCA
B5: chr5:134790399:134790400:-_ENSMUSG00000060261_ENSMUST00000173341|mus_hu|FALSE|FALSE (ssRNA)
RNA: GGGAGUUCUACAGUCCGACGAUCGGGAGGCGAGAGGGGGCGAGGGGCCCGUGCGUGUCGGUCGCGCUCCUGUCACCGCCGCAUGGCCGCCCCGCAGGCAGGGCCUCGCUCAGCGCCUUGAUCCGAUCACUGGGGGACAGAGGCCAACAGAGGAUUGAGCAUCA
B6: chr22:19452774:19452775:-_ENSG00000070010_ENST00000399523|hu_hu|hu_hu_hu_mus_False|28_58 (ssRNA)
RNA: GGGAGUUCUACAGUCCGACGAUCCUUCUCAUUGUAGUUGAUAGCAAUCACAUCUCCAGUCGUCAGACAGGCGAAGUUCCUAAGUGCAUUUUCUAAUACCGCUUUAGGGUUGGUGAUAUCCAGGAAGUCUGGGCUCUGAGGCUGCAACAGAGGAUUGAGCAUCA
B7: chr3:119456006:119456007:-_ENSMUSG00000028134_ENSMUST00000029780|mus_hu|FALSE|FALSE (ssRNA)
RNA: GGGAGUUCUACAGUCCGACGAUCAAUAUGAAGUACACGAGAAGGAGCACCAUCCAUUUUAUCUUCUCCUUUAAAUUUUUUACUAUCAUUACCAUUGGCUGUAACUACCAUGCUGCUCAUAUUAGAGUUCGGACUACUGAGAACCAACAGAGGAUUGAGCAUCA
B8: chr2:42509997:42509998:+_ENSG00000143924_ENST00000318522|hu_hu|FALSE|FALSE (ssRNA)
RNA: GGGAGUUCUACAGUCCGACGAUCUCGCUGAGUUCUCUCCUCAUAAUUAAAUAGUACUACUACUGAUGCAAUGAAAUAAACUAUUUUCCCGGUCGGAAGAAGGUAAACAUUAGCUCUACAGUCCUUUCCUCGAUAACCAUAUGCCAACAGAGGAUUGAGCAUCA
B9: chr14:59855892:59855893:+_ENSMUSG00000035469_ENSMUST00000043227|mus_mus|motif|central (ssRNA)
RNA: GGGAGUUCUACAGUCCGACGAUCGCUUCCAUUAUUAUAUCAGAAGAAAACAUUAAUUUCAAUAAUAGUUUCUUGCUUUCGGUGAUUAUAACCAAAACCAAGUAGAAAAAUAAAAAGAUUGCAUUUAAAAAAAAUUUGCAAACCCAACAGAGGAUUGAGCAUCA
B10: chr14:59855892:59855893:+_ENSMUSG00000035469_ENSMUST00000043227|mus_hu|motif|central (ssRNA)
RNA: GGGAGUUCUACAGUCCGACGAUCUUCCAUUAUUACAUUAGAUGAAAAAAUCAAUUCAAAUAAGAGUUGUCAUAUCCUGCGGUGAUUAACAAAAAAACAAGUAGAAAAAUAAGAGAGUGUAUUUAAAAAAAAUAAUCAAAUGCUCAACAGAGGAUUGAGCAUCA
B11: 55555555_55559808_3342_CDS_ENSG00000115355_ENST00000336838|human|control|control (ssRNA)
RNA: GGGAGUUCUACAGUCCGACGAUCCAAAAGUUUAUACCUGUCAUCAGUACUUUGUUCAUCAUGUAAGAGUCGCUCCUUAUUUAACCCUAUCUUCUCAAGCUCAUGAGUUAAUUUUUCGAGAUCAUUGUUCAUCUGUUGGGUCUUCAACAGAGGAUUGAGCAUCA
B12: chr8:72542918:72542919:-_ENSMUSG00000031858_ENSMUST00000050561|mus_mus|FALSE|FALSE (ssRNA)
RNA: GGGAGUUCUACAGUCCGACGAUCAGCUAUCAAGCCAAGAGGAGCUGAGCUGGUCCCAUAACUGUCCUCCAUGGGAAAGCUAAAUAGCUGCCAGGAAGGAACCCUCUCAUUCAGGUCCAAUGGGACUUCUGCCUGAUGCUUAGGCAACAGAGGAUUGAGCAUCA
B13: chr7:141441981:141441982:+_ENSG00000106028_ENST00000265304|hu_mus|hu_hu_hu_mus_False|8_88 (ssRNA)
RNA: GGGAGUUCUACAGUCCGACGAUCCUCAUGUCUUACAAACUGACGAAGUACCUGUAACACAGGUCUUCGAAACAUGGCUUCUGUUUUUCUUACAACCUAAUCUUUAGGCUUUUCCUAAAGGAAAGAAUAACCCGAGCAAAAUGACAACAGAGGAUUGAGCAUCA
B14: chr5:159492046:159492047:+_ENSG00000113312_ENST00000231238|hu_hu|FALSE|FALSE (ssRNA)
RNA: GGGAGUUCUACAGUCCGACGAUCAGUCAGCUUGUAAAGCUUUUGUUAUCUUUGUUAUCUGUUAUUAUUUGGAUUUUGAACGAAAUUGAUGGAGUACGAGCCGGUAGAGGAAUCCUGUUUGAUCUGGAAAUUUUCCGUGGAGAGCAACAGAGGAUUGAGCAUCA
B15: chr7:54825262:54825263:-_ENSG00000132432_ENST00000352861|hu_hu|hu_hu_hu_mus_False|58_58 (ssRNA)
RNA: GGGAGUUCUACAGUCCGACGAUCCUGCCGGCUGGGCUCCACAAACUGCAUUACCUGAUCCAUGUUUGUUGGAUGGCACACCUAAAACGUAGAGACACGUAGCUCAGGAGAGAACCGAGCCCAACGGAACCGGAAGCUGGCAACCAACAGAGGAUUGAGCAUCA
B16: chr2:148701057:148701058:-_ENSG00000115947_ENST00000542387|hu_hu|FALSE|FALSE (ssRNA)
RNA: GGGAGUUCUACAGUCCGACGAUCUGACCGCAGGUUUUUGCUGAUAUUGAAAUGCUUCUGUAGUACUUCUUGCACACUUCUAUCUUCUGAGAGAUACUGAACAUUUUCAUUCCACUUCUCAGCAAAAACCUUGUCUGGAAACUCCAACAGAGGAUUGAGCAUCA
B17: chr15:59961163:59961164:-_ENSG00000140299_ENST00000607373|hu_mus|FALSE|FALSE (ssRNA)
RNA: GGGAGUUCUACAGUCCGACGAUCGCCGACAUACUCCAUGGGAACAAGCUCUGCCAGCUCGGCCAAGUUAAAGACGUAUCUGAUCUUCUGACUGAACUUUGAACUGAUAAAUGGUCGUGUAACAGCCAGAAGUGUUCGGAUAAACAACAGAGGAUUGAGCAUCA
B18: 6624775_6624895_1421_CDS_ENSMUSG00000041272_ENSMUST00000039987|mouse|control|control (ssRNA)
RNA: GGGAGUUCUACAGUCCGACGAUCGCUCGGAUGCAUGGCGGUGAGCUGAGGAGUCAUUCCUGGUUGUUGGUGAUAGUGAGAACUUAGGUACAGAGCUGAGUGGGCCUGGCUGGGCCCAUGGAAUACUGACGGCUUUGAGUUGACCAACAGAGGAUUGAGCAUCA
B19: chrX:35795285:35795286:-_ENSMUSG00000016534_ENSMUST00000061755|mus_mus|FALSE|FALSE (ssRNA)
RNA: GGGAGUUCUACAGUCCGACGAUCGAAAUUCAUCUCCCAUUCUGCAUAAAGGCAAGUACCCUUUGAAUCUGUCAAAUUAACUAUCAAUGCAUUGGACUGAACGGCUCCUAGGAACAGAAAGAUCAGGAUGAGCUUUGCGCCUUUCAACAGAGGAUUGAGCAUCA
B20: 74470573_74471800_972_CDS_ENSMUSG00000021577_ENSMUST00000022062|mouse|control|control (ssRNA)
RNA: GGGAGUUCUACAGUCCGACGAUCGUUGAUGAGAAUCCCCCCCUCUCCACGACACCCUUCUGUGAUGAGGCAGCCAGCACCGUAUAUACCUGUGGGGUGGAACUGAACAAAUUCUAAGUCCUGGCAAGGCAAACCAGCCCUAGUCAACAGAGGAUUGAGCAUCA
B21: chr1:150192741:150192742:-_ENSG00000143401_ENST00000314136|hu_hu|motif|central (ssRNA)
RNA: GGGAGUUCUACAGUCCGACGAUCUUAAUUAUGGGCUAAAAAUGACUAAUACAGUAAGCUUGAAUUUAAAAAAUUAAGUCGGAAUAAAUUGCUAGGGAAUUCCACAAUGGGAGUCAAUGAAAAUUUUUCUCUACAUACAAUAUGCAACAGAGGAUUGAGCAUCA
B22: chr1:109605286:109605287:-_ENSG00000197780_ENST00000461096|hu_mus|hu_hu_hu_mus_True|18_98 (ssRNA)
RNA: GGGAGUUCUACAGUCCGACGAUCAAGUUUCAGAGUAUUCAGUGAUCACCUCUUUAAAUGCAAUUAUCCUUAUUAUAAGCUAAGCAGAAUAAUAAUUUAAUACCGUAAGUGAACUACCACAAAACCUUGAACCGCGAAAAUGGUCAACAGAGGAUUGAGCAUCA
B23: chr1:109605286:109605287:-_ENSG00000197780_ENST00000461096|hu_mus|hu_hu_hu_mus_True|18_38 (ssRNA)
RNA: GGGAGUUCUACAGUCCGACGAUCAAGUUUCAGAGUAACAUUCAGUAACCUCUUUAAAUGCAAUUAUCCUUAUUAUAAGCUAAGCAGAAUAAUAAUUUAAUACAUAGAGUGAACUACCACAAAACCUUGAACCGCGAAAAUGGUCAACAGAGGAUUGAGCAUCA
B24: chr3:160150142:160150143:+_ENSG00000113810_ENST00000344722|hu_hu|motif|central (ssRNA)
RNA: GGGAGUUCUACAGUCCGACGAUCAAAACCUGCCAUAAAUUCAUUAAGCCUUUGUUUCCGAAGAUCUUCAUAUGCCUGUCGGAAACUGUCUCUUUCAUAAGUAAUUUUGUCCAAUUCUGCUACCCGUUGCAAAUACAAUUCUUCCAACAGAGGAUUGAGCAUCA
B25: chr1:150192741:150192742:-_ENSG00000143401_ENST00000314136|hu_hu|FALSE|FALSE (ssRNA)
RNA: B21 RNA with G80U, G81A

Consider 25 molecules from article PMC12136788.

Changes are numbered by the printed parent chain. The full ranking holds about 24,000 sequences; the median of “enrichment r” is about 0.99, and the highest 2% start at about 3.7. This excerpt belongs to a sample that is enriched for the highest values.

For this assay, the target named is T1, UNK ZnF1-3. Nature of the assay: nsRBNS (natural sequence RNA bind-n-seq); RBNS binding buffer (assumed for nsRBNS): 25 mM Tris pH 7.5, 150 mM KCl, 3 mM MgCl2, 0.01% Triton X-100, 500 ug/ml BSA, 20 U/ml SUPERase-In, 4 C; UNK is unkempt and MSI1 is Musashi-1; names of the RNAs are library labels; protein concentration not given here; high values mean tight binding.
For the molecule B1, the binding signal was 0.744 enrichment R.
Molecule B2 gave a binding signal of 4.29 enrichment R.
In the case of B3 it was 11.7 enrichment R; in that of B4, 0.893 enrichment R.
The result for B5 reads 0.997 enrichment R; that for B6, 0.837 enrichment R.
The result for B7 reads 4.17 enrichment R.
In the case of B8, the binding signal stood at 0.867 enrichment R.
In turn, B9 had a binding signal of 4 enrichment R.
The result for B10 reads 6.68 enrichment R.
B11 registered a binding signal of 0.637 enrichment R.
In the case of B12 it was 1.1 enrichment R; in that of B13, 0.719 enrichment R.
As to B14, the binding signal was determined as 3.66 enrichment R.
In the case of B15 it was 1.08 enrichment R.
Molecule B16 yielded a binding signal of 0.287 enrichment R.
The result for B17 reads 0.638 enrichment R; that for B18, 1.32 enrichment R; that for B19, 1.22 enrichment R.
The result for B20 reads 1.28 enrichment R; that for B21, 6.83 enrichment R.
In the case of B22 it was 0.885 enrichment R.
In the case of B23, the binding signal came to 0.848 enrichment R.
The molecule B24 displayed a binding signal of 1.2 enrichment R.
In the case of B25 it was 4.88 enrichment R.
